Records with an inconclusive call do not appear. Values without a mark were called inactive. Active and inactive are the calls of the source. Calls come from the whole dose curve; as a rule, active = well fitted inhibition curve with a large enough effect; inconclusive = small, poorly fitted or top-dose-only effect; inactive = flat fitted curve, though single readings scatter.
test system: not listed separately; assay: qHTS profiling for inhibitors of Plasmodium falciparum proliferation (AID 504749); note: nearly all actives have a fitted effect of over 60% in size;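 for activity, negative = inhibition: 0% = DMSO vehicle and full inhibition = artemisinin control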; conditions: P. falciparum in erythrocytes, SYBR Green DNA, 72 h; at 28.7 µM (top of the series); parasite line B
Method in brief: (§1)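 Infected RBCs, 0.3% parasitemia/2.5% Hct final; cpd 72 h, 37 C, 5% CO2; lysis buffer with saponin/triton/SYBR Green I, o/n RT dark; FI 485/535; norm. to artemisinin (0.29 uM) and DMSO.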
Potency is the fitted concentration of half-maximal effect.

Row | SMILES | activity, negative = inhibition
1 | CN1CC(=O)N2C(Cc3c([nH]c4ccccc34)[C@H]2c2ccc3c(c2)OCO3)C1=O (some centres undefined) | 5.31%
2 | O=C1C(CCC(O)c2ccc(F)cc2)C(c2ccc(O)cc2)N1c1ccc(F)cc1 (centres undefined) | 8.1%
3 | CC(C)CN(C[C@@H](O)[C@H](Cc1ccccc1)NC(=O)O[C@H]1CO[C@H]2OCC[C@H]21)S(=O)(=O)c1ccc(N)cc1 | -15.6%

test system: 3D7; assay: as above; conditions: P. falciparum in erythrocytes, SYBR Green DNA, 72 h; series mostly up to 28.7 µM; activity, negative = inhibition: at the top concentration
Method in brief: as §1

Row | SMILES | activity, negative = inhibition | Potency
4 | CN1CC(=O)N2C(Cc3c([nH]c4ccccc34)[C@H]2c2ccc3c(c2)OCO3)C1=O (some centres undefined) | -0.933% | 
5 | O=C1C(CCC(O)c2ccc(F)cc2)C(c2ccc(O)cc2)N1c1ccc(F)cc1 (centres undefined) | -1.33% | 
6 | COc1c(C)c2c(c(O)c1CC=C(C)CCC(=O)OCCN1CCOCC1)C(=O)OC2 |  | 11.2 µM (active)
7 | CC(C)CN(C[C@@H](O)[C@H](Cc1ccccc1)NC(=O)O[C@H]1CO[C@H]2OCC[C@H]21)S(=O)(=O)c1ccc(N)cc1 | -1.53% | 

test system: 7G8; assay: as above; conditions: P. falciparum in erythrocytes, SYBR Green DNA, 72 h; series mostly up to 28.7 µM; activity, negative = inhibition: at the top concentration
Method in brief: as §1

Row | SMILES | Potency | activity, negative = inhibition
8 | CN1CC(=O)N2C(Cc3c([nH]c4ccccc34)[C@H]2c2ccc3c(c2)OCO3)C1=O (some centres undefined) | 10 µM (active) | 
9 | O=C1C(CCC(O)c2ccc(F)cc2)C(c2ccc(O)cc2)N1c1ccc(F)cc1 (centres undefined) |  | -27.4%
10 | COc1c(C)c2c(c(O)c1CC=C(C)CCC(=O)OCCN1CCOCC1)C(=O)OC2 | 4.47 µM (active) | 
11 | CC(C)CN(C[C@@H](O)[C@H](Cc1ccccc1)NC(=O)O[C@H]1CO[C@H]2OCC[C@H]21)S(=O)(=O)c1ccc(N)cc1 | 12.6 µM (active) | 

test system: AA1029; assay: as above; conditions: P. falciparum in erythrocytes, SYBR Green DNA, 72 h; series mostly up to 28.7 µM; activity, negative = inhibition: at the top concentration
Method in brief: as §1

Row | SMILES | activity, negative = inhibition | Potency
12 | CN1CC(=O)N2C(Cc3c([nH]c4ccccc34)[C@H]2c2ccc3c(c2)OCO3)C1=O (some centres undefined) | -11.4% | 
13 | O=C1C(CCC(O)c2ccc(F)cc2)C(c2ccc(O)cc2)N1c1ccc(F)cc1 (centres undefined) | 3.55% | 
14 | COc1c(C)c2c(c(O)c1CC=C(C)CCC(=O)OCCN1CCOCC1)C(=O)OC2 |  | 10 µM (active)
15 | CC(C)CN(C[C@@H](O)[C@H](Cc1ccccc1)NC(=O)O[C@H]1CO[C@H]2OCC[C@H]21)S(=O)(=O)c1ccc(N)cc1 | -20.4% | 

test system: AS120; assay: as above; conditions: P. falciparum in erythrocytes, SYBR Green DNA, 72 h; series mostly up to 28.7 µM; activity, negative = inhibition: at the top concentration
Method in brief: as §1

Row | SMILES | activity, negative = inhibition | Potency
16 | CN1CC(=O)N2C(Cc3c([nH]c4ccccc34)[C@H]2c2ccc3c(c2)OCO3)C1=O (some centres undefined) | -15.1% | 
17 | O=C1C(CCC(O)c2ccc(F)cc2)C(c2ccc(O)cc2)N1c1ccc(F)cc1 (centres undefined) | -2.69% | 
18 | COc1c(C)c2c(c(O)c1CC=C(C)CCC(=O)OCCN1CCOCC1)C(=O)OC2 |  | 7.94 µM (active)
19 | CC(C)CN(C[C@@H](O)[C@H](Cc1ccccc1)NC(=O)O[C@H]1CO[C@H]2OCC[C@H]21)S(=O)(=O)c1ccc(N)cc1 | -20.8% | 

test system: ATS189; assay: as above; conditions: P. falciparum in erythrocytes, SYBR Green DNA, 72 h; series mostly up to 28.7 µM; activity, negative = inhibition: at the top concentration
Method in brief: as §1

Row | SMILES | activity, negative = inhibition | Potency
20 | CN1CC(=O)N2C(Cc3c([nH]c4ccccc34)[C@H]2c2ccc3c(c2)OCO3)C1=O (some centres undefined) | 11.6% | 
21 | O=C1C(CCC(O)c2ccc(F)cc2)C(c2ccc(O)cc2)N1c1ccc(F)cc1 (centres undefined) | 1.96% | 
22 | COc1c(C)c2c(c(O)c1CC=C(C)CCC(=O)OCCN1CCOCC1)C(=O)OC2 |  | 7.94 µM (active)
23 | CC(C)CN(C[C@@H](O)[C@H](Cc1ccccc1)NC(=O)O[C@H]1CO[C@H]2OCC[C@H]21)S(=O)(=O)c1ccc(N)cc1 | -2.3% | 

test system: ATS95; assay: as above; conditions: P. falciparum in erythrocytes, SYBR Green DNA, 72 h; series mostly up to 28.7 µM; activity, negative = inhibition: at the top concentration
Method in brief: as §1

Row | SMILES | activity, negative = inhibition | Potency
24 | CN1CC(=O)N2C(Cc3c([nH]c4ccccc34)[C@H]2c2ccc3c(c2)OCO3)C1=O (some centres undefined) | -6.39% | 
25 | O=C1C(CCC(O)c2ccc(F)cc2)C(c2ccc(O)cc2)N1c1ccc(F)cc1 (centres undefined) | -2.37% | 
26 | COc1c(C)c2c(c(O)c1CC=C(C)CCC(=O)OCCN1CCOCC1)C(=O)OC2 |  | 7.94 µM (active)
27 | CC(C)CN(C[C@@H](O)[C@H](Cc1ccccc1)NC(=O)O[C@H]1CO[C@H]2OCC[C@H]21)S(=O)(=O)c1ccc(N)cc1 | -8.25% | 

test system: C2A; assay: as above; conditions: P. falciparum in erythrocytes, SYBR Green DNA, 72 h; series mostly up to 28.7 µM; activity, negative = inhibition: at the top concentration
Method in brief: as §1

Row | SMILES | activity, negative = inhibition | Potency
28 | CN1CC(=O)N2C(Cc3c([nH]c4ccccc34)[C@H]2c2ccc3c(c2)OCO3)C1=O (some centres undefined) | -4.27% | 
29 | O=C1C(CCC(O)c2ccc(F)cc2)C(c2ccc(O)cc2)N1c1ccc(F)cc1 (centres undefined) | -3.51% | 
30 | COc1c(C)c2c(c(O)c1CC=C(C)CCC(=O)OCCN1CCOCC1)C(=O)OC2 |  | 11.2 µM (active)
31 | CC(C)CN(C[C@@H](O)[C@H](Cc1ccccc1)NC(=O)O[C@H]1CO[C@H]2OCC[C@H]21)S(=O)(=O)c1ccc(N)cc1 | 1.22% | 

test system: CP185; assay: as above; conditions: P. falciparum in erythrocytes, SYBR Green DNA, 72 h; series mostly up to 28.7 µM; activity, negative = inhibition: at the top concentration
Method in brief: as §1

Row | SMILES | activity, negative = inhibition
32 | CN1CC(=O)N2C(Cc3c([nH]c4ccccc34)[C@H]2c2ccc3c(c2)OCO3)C1=O (some centres undefined) | 1.07%
33 | O=C1C(CCC(O)c2ccc(F)cc2)C(c2ccc(O)cc2)N1c1ccc(F)cc1 (centres undefined) | 3.03%
34 | CC(C)CN(C[C@@H](O)[C@H](Cc1ccccc1)NC(=O)O[C@H]1CO[C@H]2OCC[C@H]21)S(=O)(=O)c1ccc(N)cc1 | 1.04%

— PubChem BioAssay (NCATS)
